Consider 1 sequence from PMC7862700, “An all-to-all approach to the identification of sequence-specific readers for epigenetic DNA modifications on cytosine”.

Test in all cases: DAPPL (digital affinity profiling via proximity ligation, sequencing); 10 mM Tris-HCl pH 7.5, 50 mM NaCl, 1 mM DTT, 4% glycerol, room temperature, 30 min; GST-TFs on glutathione beads, 16-mer random dsDNA library, 0.1% formaldehyde crosslink after washing; high values mean tight binding
The target in assay [1] is T1, FEV (Homo sapiens, UniProt Q99581 1-238).
T1 sequence: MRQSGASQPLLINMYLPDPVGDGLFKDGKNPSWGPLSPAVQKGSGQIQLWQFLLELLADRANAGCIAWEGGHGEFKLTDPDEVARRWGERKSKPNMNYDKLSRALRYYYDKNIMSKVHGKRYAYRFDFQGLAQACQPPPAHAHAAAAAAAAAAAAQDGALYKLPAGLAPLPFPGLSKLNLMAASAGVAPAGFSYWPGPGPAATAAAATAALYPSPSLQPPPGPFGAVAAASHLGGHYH
The following applies: protein: recombinant; tags: N-terminal GST; dsDNA, one strand shown. A digest of the protocol: (§1)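 Pools were built from human transcription factors expressed in yeast as GST fusions, captured on glutathione beads and DNA-barcoded, along with a tag-only sample. Incubation with 200 nmole of a 16-mer random double-stranded DNA library lasted 30 min at room temperature in Tris/NaCl/DTT/glycerol buffer, and was followed by washing, 0.1% formaldehyde crosslinking, proximity ligation, PCR amplification and Illumina NextSeq500 sequencing. Binding signal is the quotient of each hexamer's read frequency for a factor and its frequency for the tag-only sample.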

The target in assay [2] is ETV5 (Homo sapiens, UniProt P41161 1-510). The note with it: protein: recombinant; tags: N-terminal GST; dsDNA, one strand shown. In a few lines:
as §1

Assay [3] concerns the target HSF1 (Homo sapiens, UniProt Q00613 1-529). The note with it: protein: recombinant; tags: N-terminal GST; chain copies: 3; dsDNA, one strand shown. In a few lines: as §1
Assay [4] concerns the target T2, SPIC (Homo sapiens, UniProt Q8N5J4 1-248).
T2 sequence: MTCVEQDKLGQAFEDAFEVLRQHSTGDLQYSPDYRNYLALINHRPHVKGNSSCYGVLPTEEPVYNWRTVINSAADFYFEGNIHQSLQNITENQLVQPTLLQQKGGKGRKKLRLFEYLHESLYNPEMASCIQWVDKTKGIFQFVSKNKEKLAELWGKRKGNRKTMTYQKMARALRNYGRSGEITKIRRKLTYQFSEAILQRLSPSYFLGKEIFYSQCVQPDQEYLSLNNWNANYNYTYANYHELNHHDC
The note with it: protein: recombinant; tags: N-terminal GST; dsDNA, one strand shown. A digest of the protocol:
as §1

For assay [5], the target named is ELF4 (Homo sapiens, UniProt Q99607 1-663). The note with it: protein: recombinant; tags: N-terminal GST; dsDNA, one strand shown. A digest of the protocol:
as §1

The target of assay [6] is T3, ELK4 (Homo sapiens, UniProt P28324-2 1-405).
T3 sequence: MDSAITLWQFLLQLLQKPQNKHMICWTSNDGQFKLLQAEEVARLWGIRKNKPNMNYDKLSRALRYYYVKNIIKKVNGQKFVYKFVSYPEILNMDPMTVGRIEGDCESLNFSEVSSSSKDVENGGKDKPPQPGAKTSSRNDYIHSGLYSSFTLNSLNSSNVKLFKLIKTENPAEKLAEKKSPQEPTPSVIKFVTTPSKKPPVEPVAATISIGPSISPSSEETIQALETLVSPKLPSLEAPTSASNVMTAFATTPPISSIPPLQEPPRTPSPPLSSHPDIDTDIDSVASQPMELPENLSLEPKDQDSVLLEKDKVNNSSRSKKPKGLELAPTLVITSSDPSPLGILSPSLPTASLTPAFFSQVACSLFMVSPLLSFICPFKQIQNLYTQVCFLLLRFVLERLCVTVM
The note with it: protein: recombinant; tags: N-terminal GST; dsDNA, one strand shown. A digest of the protocol: as §1

Assay [7] addresses T4, ETV2 (Homo sapiens, UniProt O00321 1-342).
T4 sequence: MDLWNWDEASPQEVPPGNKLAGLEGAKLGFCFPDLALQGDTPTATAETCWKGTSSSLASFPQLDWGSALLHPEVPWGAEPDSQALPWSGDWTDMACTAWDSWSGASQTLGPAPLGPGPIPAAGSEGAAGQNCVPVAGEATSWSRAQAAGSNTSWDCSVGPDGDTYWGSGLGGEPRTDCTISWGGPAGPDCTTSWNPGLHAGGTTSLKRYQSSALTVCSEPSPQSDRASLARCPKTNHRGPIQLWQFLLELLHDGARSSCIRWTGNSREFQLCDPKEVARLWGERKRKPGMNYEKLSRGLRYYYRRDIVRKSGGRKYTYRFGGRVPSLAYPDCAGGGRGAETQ
The note with it: protein: recombinant; tags: N-terminal GST; dsDNA, one strand shown. A digest of the protocol: as §1

The target in assay [8] is T5, ELF3 (Homo sapiens, UniProt P78545 1-371).
T5 sequence: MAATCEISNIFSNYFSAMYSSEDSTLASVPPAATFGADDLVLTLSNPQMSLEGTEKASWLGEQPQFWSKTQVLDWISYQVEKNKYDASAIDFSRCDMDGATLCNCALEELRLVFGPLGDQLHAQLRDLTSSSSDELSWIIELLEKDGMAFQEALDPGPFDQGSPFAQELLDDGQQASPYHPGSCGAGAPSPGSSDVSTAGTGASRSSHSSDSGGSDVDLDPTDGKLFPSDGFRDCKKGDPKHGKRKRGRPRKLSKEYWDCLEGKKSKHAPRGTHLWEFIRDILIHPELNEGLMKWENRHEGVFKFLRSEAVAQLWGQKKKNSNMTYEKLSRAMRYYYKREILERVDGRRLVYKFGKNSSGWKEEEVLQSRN
The note with it: protein: recombinant; tags: N-terminal GST; dsDNA, one strand shown. A digest of the protocol:
as §1

The target of assay [9] is CRX (Homo sapiens, UniProt O43186 1-299). The following applies: protein: recombinant; tags: N-terminal GST; dsDNA, one strand shown. In a few lines: as §1
Chain of CRX (O43186 whole entry): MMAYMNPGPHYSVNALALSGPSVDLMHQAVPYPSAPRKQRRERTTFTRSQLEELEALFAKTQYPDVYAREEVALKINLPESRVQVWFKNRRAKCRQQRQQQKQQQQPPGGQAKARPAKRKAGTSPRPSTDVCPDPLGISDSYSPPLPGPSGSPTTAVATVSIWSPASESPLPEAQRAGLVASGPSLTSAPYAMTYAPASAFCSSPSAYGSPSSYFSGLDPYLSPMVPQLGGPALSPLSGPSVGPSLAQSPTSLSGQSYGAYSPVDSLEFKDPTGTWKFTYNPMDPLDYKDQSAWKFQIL
Assay [10] deals with ETV1 (Homo sapiens, UniProt P50549 1-477). The note with it: protein: recombinant; tags: N-terminal GST; dsDNA, one strand shown. In a few lines:
as §1

In assay [11] the target is T6, ERF (Homo sapiens, UniProt P50548 1-548).
T6 sequence: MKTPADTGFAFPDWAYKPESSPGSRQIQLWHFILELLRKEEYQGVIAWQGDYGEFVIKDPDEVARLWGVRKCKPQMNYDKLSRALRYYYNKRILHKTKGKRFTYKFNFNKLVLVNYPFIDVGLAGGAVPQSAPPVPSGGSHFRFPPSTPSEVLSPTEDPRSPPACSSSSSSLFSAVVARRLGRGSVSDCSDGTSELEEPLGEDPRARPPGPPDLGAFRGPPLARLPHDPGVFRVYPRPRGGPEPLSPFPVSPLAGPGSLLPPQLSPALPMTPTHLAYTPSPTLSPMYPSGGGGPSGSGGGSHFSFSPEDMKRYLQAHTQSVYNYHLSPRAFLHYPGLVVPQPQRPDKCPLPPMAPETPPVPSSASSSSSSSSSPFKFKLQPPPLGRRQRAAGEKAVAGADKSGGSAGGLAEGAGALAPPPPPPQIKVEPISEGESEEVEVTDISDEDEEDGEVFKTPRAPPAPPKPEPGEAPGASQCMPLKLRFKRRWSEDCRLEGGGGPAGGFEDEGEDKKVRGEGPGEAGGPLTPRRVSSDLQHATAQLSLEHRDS
The following applies: protein: recombinant; tags: N-terminal GST; dsDNA, one strand shown. In a few lines:
as §1

Assay [12] addresses T7, ETV3L (Homo sapiens, UniProt Q6ZN32 1-361).
T7 sequence: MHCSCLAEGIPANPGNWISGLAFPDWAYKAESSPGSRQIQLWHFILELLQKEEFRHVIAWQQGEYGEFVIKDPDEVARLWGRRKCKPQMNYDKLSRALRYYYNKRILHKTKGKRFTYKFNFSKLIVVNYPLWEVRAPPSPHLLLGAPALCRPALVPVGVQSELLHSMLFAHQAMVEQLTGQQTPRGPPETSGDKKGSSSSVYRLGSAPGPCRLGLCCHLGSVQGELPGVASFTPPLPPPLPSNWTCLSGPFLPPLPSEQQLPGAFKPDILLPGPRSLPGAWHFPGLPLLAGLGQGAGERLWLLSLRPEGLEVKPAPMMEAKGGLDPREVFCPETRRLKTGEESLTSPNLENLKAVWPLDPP
The note with it: protein: recombinant; tags: N-terminal GST; dsDNA, one strand shown. A digest of the protocol: as §1

The target in assay [13] is T8, ETS2 (Homo sapiens, UniProt P15036 1-469).
T8 sequence: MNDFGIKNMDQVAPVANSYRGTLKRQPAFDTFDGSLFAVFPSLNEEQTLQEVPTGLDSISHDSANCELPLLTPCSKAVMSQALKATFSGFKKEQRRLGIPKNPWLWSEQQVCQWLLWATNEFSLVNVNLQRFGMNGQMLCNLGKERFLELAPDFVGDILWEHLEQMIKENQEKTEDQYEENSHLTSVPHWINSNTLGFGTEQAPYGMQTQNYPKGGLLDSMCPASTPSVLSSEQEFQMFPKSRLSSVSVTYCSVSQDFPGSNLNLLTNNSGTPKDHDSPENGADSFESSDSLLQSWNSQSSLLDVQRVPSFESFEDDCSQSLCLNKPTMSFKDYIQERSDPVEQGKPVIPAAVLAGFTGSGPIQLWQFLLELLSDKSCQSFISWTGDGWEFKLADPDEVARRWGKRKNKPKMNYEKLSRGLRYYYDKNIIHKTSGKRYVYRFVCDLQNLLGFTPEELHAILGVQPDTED
The following applies: protein: recombinant; tags: N-terminal GST; dsDNA, one strand shown. In a few lines: as §1

Assay [14] concerns the target T9, SPDEF (Homo sapiens, UniProt O95238 1-335).
T9 sequence: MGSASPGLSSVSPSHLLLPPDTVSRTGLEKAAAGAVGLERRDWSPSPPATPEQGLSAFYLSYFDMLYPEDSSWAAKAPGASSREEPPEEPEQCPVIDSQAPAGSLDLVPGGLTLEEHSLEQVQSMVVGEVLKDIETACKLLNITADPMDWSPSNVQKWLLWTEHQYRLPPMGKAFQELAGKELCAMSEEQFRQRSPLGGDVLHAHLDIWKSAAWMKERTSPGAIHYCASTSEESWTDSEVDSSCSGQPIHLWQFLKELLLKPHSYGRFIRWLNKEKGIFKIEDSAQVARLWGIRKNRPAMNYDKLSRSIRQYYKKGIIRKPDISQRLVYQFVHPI
The following applies: protein: recombinant; tags: N-terminal GST; dsDNA, one strand shown. In a few lines: as §1

Assay [15] addresses T10, ETV7 (Homo sapiens, UniProt Q9Y603 1-341).
T10 sequence: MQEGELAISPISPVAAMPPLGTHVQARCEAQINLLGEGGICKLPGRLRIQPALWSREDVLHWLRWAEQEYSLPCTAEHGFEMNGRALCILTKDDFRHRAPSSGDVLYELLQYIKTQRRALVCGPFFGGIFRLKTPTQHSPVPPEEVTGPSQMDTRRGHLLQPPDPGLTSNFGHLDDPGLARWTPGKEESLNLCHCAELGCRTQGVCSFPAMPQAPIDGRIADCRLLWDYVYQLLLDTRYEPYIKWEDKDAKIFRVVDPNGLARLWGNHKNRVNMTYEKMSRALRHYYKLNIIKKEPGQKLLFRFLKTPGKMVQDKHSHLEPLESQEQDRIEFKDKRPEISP
The following applies: protein: recombinant; tags: N-terminal GST; dsDNA, one strand shown. In a few lines: as §1

For assay [16], the target named is T11, ELF5 (Homo sapiens, UniProt Q9UKW6-2 1-255).
T11 sequence: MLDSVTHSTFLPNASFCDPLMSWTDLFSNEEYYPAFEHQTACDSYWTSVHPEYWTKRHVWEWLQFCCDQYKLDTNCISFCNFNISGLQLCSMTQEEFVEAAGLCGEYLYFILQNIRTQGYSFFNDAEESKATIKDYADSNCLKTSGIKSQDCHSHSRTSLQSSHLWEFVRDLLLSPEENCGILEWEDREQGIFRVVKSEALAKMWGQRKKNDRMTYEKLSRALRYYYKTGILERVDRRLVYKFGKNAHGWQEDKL
The following applies: protein: recombinant; tags: N-terminal GST; dsDNA, one strand shown. A digest of the protocol:
as §1

Assay [17] deals with T12, ETV3 (Homo sapiens, UniProt P41162-2 1-143).
T12 sequence: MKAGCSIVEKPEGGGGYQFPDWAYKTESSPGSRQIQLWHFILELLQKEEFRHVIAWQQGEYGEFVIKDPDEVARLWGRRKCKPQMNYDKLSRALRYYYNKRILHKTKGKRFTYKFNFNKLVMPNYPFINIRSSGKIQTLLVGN
The following applies: protein: recombinant; tags: N-terminal GST; dsDNA, one strand shown. In a few lines: as §1

Assay [18] addresses ETV6 (Homo sapiens, UniProt P41212 1-452). The following applies: protein: recombinant; tags: N-terminal GST; dsDNA, one strand shown. A digest of the protocol: as §1

Chain of HSF1 (Q00613 whole entry): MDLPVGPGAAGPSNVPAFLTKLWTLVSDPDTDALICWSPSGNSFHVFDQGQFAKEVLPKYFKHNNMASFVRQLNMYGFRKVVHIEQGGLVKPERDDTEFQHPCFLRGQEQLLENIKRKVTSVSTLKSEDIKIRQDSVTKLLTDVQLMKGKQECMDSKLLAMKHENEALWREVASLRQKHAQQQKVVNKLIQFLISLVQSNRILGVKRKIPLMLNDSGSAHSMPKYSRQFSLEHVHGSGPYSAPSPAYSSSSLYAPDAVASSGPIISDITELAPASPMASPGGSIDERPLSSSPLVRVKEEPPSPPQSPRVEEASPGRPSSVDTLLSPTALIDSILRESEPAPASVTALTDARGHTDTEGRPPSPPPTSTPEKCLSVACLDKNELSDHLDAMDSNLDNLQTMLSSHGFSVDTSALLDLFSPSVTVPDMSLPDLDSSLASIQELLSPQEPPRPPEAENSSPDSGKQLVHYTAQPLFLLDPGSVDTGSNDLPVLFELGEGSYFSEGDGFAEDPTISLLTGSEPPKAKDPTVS
Chain of ETV5 (P41161 whole entry): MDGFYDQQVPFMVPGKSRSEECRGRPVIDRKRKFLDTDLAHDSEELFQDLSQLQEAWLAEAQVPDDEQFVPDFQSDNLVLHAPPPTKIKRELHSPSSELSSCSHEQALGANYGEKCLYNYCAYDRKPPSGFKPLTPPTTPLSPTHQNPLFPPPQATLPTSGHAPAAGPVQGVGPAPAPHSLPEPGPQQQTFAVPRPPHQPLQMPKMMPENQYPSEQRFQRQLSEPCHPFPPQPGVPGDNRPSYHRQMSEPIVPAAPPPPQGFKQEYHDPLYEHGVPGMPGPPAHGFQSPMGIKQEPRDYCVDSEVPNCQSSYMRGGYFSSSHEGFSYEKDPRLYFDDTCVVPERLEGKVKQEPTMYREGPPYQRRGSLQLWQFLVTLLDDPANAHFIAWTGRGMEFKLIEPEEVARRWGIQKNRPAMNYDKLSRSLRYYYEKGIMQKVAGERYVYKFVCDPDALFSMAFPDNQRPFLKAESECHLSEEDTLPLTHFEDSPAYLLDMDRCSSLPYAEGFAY
Chain of ETV1 (P50549 whole entry): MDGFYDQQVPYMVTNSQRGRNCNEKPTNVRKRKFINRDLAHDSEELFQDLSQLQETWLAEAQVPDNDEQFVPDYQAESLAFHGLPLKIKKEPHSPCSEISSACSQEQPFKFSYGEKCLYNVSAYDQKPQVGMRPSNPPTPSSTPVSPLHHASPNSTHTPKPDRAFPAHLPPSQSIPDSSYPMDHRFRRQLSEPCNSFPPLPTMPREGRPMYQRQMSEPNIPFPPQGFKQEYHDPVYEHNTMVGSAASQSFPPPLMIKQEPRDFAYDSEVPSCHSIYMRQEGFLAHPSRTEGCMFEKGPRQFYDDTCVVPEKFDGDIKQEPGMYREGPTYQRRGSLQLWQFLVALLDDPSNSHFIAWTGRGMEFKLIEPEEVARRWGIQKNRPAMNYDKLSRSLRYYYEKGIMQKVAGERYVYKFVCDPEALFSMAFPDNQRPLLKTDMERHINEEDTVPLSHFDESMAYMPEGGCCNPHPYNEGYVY
Chain of ETV6 (P41212 whole entry): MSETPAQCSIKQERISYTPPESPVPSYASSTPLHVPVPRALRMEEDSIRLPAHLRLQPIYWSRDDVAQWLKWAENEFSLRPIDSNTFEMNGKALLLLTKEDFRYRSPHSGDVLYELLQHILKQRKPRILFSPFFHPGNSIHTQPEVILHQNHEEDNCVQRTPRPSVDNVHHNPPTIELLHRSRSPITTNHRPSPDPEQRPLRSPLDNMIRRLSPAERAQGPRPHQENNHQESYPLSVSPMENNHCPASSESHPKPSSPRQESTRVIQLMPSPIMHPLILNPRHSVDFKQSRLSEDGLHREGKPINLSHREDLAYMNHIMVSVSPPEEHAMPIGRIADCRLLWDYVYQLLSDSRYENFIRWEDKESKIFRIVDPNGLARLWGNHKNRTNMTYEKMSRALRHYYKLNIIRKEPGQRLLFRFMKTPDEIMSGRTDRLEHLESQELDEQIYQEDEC
Chain of ELF4 (Q99607 whole entry): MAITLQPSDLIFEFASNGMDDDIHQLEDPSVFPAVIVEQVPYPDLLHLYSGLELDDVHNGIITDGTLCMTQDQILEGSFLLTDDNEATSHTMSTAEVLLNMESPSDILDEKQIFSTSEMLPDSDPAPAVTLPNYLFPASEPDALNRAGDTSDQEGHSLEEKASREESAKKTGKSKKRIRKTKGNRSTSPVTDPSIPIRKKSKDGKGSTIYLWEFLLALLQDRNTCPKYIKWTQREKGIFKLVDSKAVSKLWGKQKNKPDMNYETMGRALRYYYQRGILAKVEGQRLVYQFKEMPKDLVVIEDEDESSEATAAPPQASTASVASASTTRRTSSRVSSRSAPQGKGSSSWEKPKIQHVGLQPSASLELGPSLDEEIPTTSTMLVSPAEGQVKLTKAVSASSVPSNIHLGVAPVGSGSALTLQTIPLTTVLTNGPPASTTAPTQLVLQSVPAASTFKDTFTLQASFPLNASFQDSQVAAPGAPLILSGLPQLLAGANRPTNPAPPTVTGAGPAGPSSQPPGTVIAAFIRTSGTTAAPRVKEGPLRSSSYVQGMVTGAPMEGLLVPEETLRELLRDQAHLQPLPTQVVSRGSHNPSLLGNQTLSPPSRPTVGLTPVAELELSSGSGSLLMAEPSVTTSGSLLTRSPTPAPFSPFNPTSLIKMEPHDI

For the sequence TTTTAA, the binding signal in assay [1] is 1.26 fold enrichment (6-mer frequency, TF over GST control); in assay [2], 1.24 fold enrichment (6-mer frequency, TF over GST control); in assay [3], 1.59 fold enrichment (6-mer frequency, TF over GST control); in [4] it was 1.15 fold enrichment (6-mer frequency, TF over GST control); in assay [5], 1.28 fold enrichment (6-mer frequency, TF over GST control); in [6], 1.22 fold enrichment (6-mer frequency, TF over GST control). The binding signal was 1.27 fold enrichment (6-mer frequency, TF over GST control) in [7]; 1.32 fold enrichment (6-mer frequency, TF over GST control) in assay [8]; 2.18 fold enrichment (6-mer frequency, TF over GST control) in assay [9]; 1.26 fold enrichment (6-mer frequency, TF over GST control) in assay [10]; 1.37 fold enrichment (6-mer frequency, TF over GST control) in assay [11]; 1.28 fold enrichment (6-mer frequency, TF over GST control) in [12]. Moreover, the binding signal is 1.28 fold enrichment (6-mer frequency, TF over GST control) in [13]; 1.21 fold enrichment (6-mer frequency, TF over GST control) in assay [14]; 1.32 fold enrichment (6-mer frequency, TF over GST control) in assay [15]; 1.17 fold enrichment (6-mer frequency, TF over GST control) in assay [16]; 1.23 fold enrichment (6-mer frequency, TF over GST control) in [17]; 1.27 fold enrichment (6-mer frequency, TF over GST control) in assay [18].
